From PubChem BioAssay
Only some compounds are listed: those with a hit (about 1.8% of all), similar ones and a draw of the others.
MBD2 DNA inh = MBD2-methylated oligo binding inhibition; Q9UBB5; inhibition, % at 4.4 µM; hit rate 0.31% among 370,000; AID 686964; TR-FRET, MBD2 binding to methylated oligonucleotide; in the data active means inhibition above about 13%
Target sequence (Q9UBB5 whole entry, looked up): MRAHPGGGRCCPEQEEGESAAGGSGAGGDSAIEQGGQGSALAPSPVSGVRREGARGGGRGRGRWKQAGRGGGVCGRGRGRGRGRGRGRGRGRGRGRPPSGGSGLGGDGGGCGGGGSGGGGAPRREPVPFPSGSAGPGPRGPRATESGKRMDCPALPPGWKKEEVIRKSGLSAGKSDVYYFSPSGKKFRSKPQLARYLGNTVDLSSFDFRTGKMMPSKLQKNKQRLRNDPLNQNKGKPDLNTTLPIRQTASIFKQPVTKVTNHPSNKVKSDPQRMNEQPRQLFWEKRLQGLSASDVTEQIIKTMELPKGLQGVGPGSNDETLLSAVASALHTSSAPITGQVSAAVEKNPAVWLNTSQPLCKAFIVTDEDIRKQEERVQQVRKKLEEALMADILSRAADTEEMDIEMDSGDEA
UBC13 polyUb = human UBC13 polyubiquitination inhibition; P61088; UBC13 polyubiquitin chain formation, TR-FRET; inhibition, % at 20 µM; hit rate 0.47% among 330,000; AID 485273; in the data active means inhibition above about 45%, passing the limit was not always enough
Neddyl block = cullin neddylation inhibition; P61081+Q13564; TR-FRET cullin neddylation, biochemical; calls only at 25 µM; hit rate 0.58% among 360,000; AID 651699; in the data active means inhibition above about 36%
UHRF1 binding = UHRF1 methyl-DNA binding inhibition; Q96T88; UHRF1 binding to methylated oligo, TR-FRET; hit rate 0.75% among 370,000; AID 687016; inhibition, % at 4.4 µM; in the data active means inhibition above about 21%;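 further: UHRF1 SRA domain binding a hemimethylated CpG hairpin DNA probe; 0% = median of test compound wells and 100% = reference inhibitor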
* marks the source's active call; other numbers are inactive results; i = inactive; ? = inconclusive; . = not tested or not shown; + = active, no number.

SMILES | MBD2 DNA inh | UBC13 polyUb | Neddyl block | UHRF1 binding
O=C(CNC(=O)c1ccc2c(c1)OCO2)Nc1cccc(Br)c1 | -7 | 0 | i | 0
Cc1noc(C)c1-c1ccc(C(=O)NCC2CC2)c2occc12 | 0 | . | i | -1
COc1ccc2nc(CCN(C)C(=O)C3CCC(=O)N(Cc4cccc(F)c4)C3)[nH]c2c1 (centres undefined) | -8 | -4 | i | -3
Cc1ccc(NC(=S)N2CCN(c3ccccc3F)CC2)c(C)c1 | 3 | -2 | i | 24*
O=S(=O)(O)c1cc(O)c2ccc(Nc3ccccc3)cc2c1 | 36* | . | + | 64*
O=C(COC(=O)c1ccco1)NC1CCCC1 | 2 | -2 | i | -2
CS(=O)(=O)c1ccc(C(=O)Nc2ccc(S(=O)(=O)N3CCCCC3)cc2)cc1 | -2 | 5 | i | -3
Cc1ccc(-c2cc(C(=O)NN=Cc3cc(Br)ccc3O)[nH]n2)cc1C | 3 | . | . | 1
COc1cc(NC(=O)[C@H]2O[C@@H](n3ccc(N)nc3=O)[C@H](O)[C@@H]2O)cc(OC)c1OC | 4 | . | i | 43*
CCOC(=O)Cc1csc(NC(=O)c2c(C)noc2C)n1 | 8 | 5 | i | 24*
COc1ccccc1NC(=O)CSc1nnc(Cn2cnc3ccccc32)n1C | 2 | -24 | i | 3
CC1=C(C(=O)N(C)C)CC(CC(=O)NCc2cccs2)C(=O)N1Cc1ccccc1 (centres undefined) | 4 | . | i | 0
CC(=O)Nc1ccc(Sc2ccccc2C(=O)O)cn1 | 12 | 0 | i | 21*
O=C(C[C@H]1C(=O)N(C2CCCCC2)C[C@@H]1c1ccccc1)Nc1ccc(Br)cc1 | 12 | . | i | 22*
COc1cc(C=C2C(=O)C=CC2=O)ccc1O | 102* | . | i | 97*
COc1ccc(Cc2c(-c3ccc(F)cc3)nc3ccc(C)cn23)c(C)c1 | 4 | . | . | 21*
C=CCn1nnnc1-c1cccc(Cl)c1 | 2 | -3 | i | 2
CC12c3ccccc3C(c3ccccc31)C1C(=O)N(Cc3cccnc3)C(=O)[C@H]12 (some centres undefined) | 0 | 4 | i | 0
CCOC(=O)c1cn2nc(Oc3cccc(C(F)(F)F)c3)ccc2n1 | 2 | 9 | + | 3
C/C=C/c1ccc(OCC(=O)N(C)CC(=O)Nc2ccc(F)cc2)c(OC)c1 | 2 | 2 | i | 0
CC(C)C[C@@H](CNCC(=O)[C@H](Cc1c[nH]c2ccccc12)NC(=O)c1[nH]cnc1C(=O)N[C@@H](C)CN)NC(=O)c1nc[nH]c1C(=O)N[C@@H](C)C(=O)O | 8 | . | i | 22*
CC#CCN1c2ccccc2[C@]23C[C@@H](C(=O)OC)N(C(=O)c4cc(C)oc4C)C2=NC(C(=O)OC)=C(C(=O)OC)[C@H]13 | -1 | -102 | i | -2
Cc1cccc(-c2oc3ccccc3c2-c2ccc3c(c2)OCO3)c1 | 1 | . | . | 2
Cc1ccc(CNCc2cccnc2)s1 | -1 | 4 | i | 26*
CC1=NN(c2ccccc2)C(=O)C1C=Nc1ccc(N(C)C)cc1 (centres undefined) | 11 | -21 | i | 32*
SMILES | MBD2 DNA inh | UBC13 polyUb | Neddyl block | UHRF1 binding
CN(C)S(=O)(=O)c1ccc(Cl)c(C(=O)Nc2nc3ccccc3[nH]2)c1 | 2 | 6 | i | 39*
CC(Sc1nnc(Cc2ccccc2)o1)C(=O)NC1(C#N)CCCCC1 (centres undefined) | 2 | 13 | i | 24*
COc1cccc(NC(=O)C2CCCN2C(=O)Nc2cccc(F)c2)c1 (centres undefined) | 3 | 5 | i | 63*
COc1cc(-c2ccc(Nc3ccccc3C(=O)O)c(OC)c2)ccc1Nc1ccccc1C(=O)O | 8 | -3 | i | 22*
CCOc1ccc2[nH]c3c(NCCc4ccc(OC)c(OC)c4)ncnc3c2c1 | 2 | 18 | . | 45*
CC(=O)c1ccc(Sc2ccccc2)cc1 | 2 | ? | i | 2
COc1cccc(CN(C)C(=O)c2cccnc2SC)c1OC | 9 | 1 | i | 26*
COc1cccc(CC(=O)N2CCC(CCC(=O)Nc3cccc(OC)c3)CC2)c1 | -2 | 0 | i | -2
O=C(c1cccc(NS(=O)(=O)c2cccc(F)c2)c1)N1CCCC1 | 4 | 0 | i | 21*
COc1ccc(C(=S)N2CCCCC2)cc1Br | -2 | -2 | i | 0
